In PubChem BioAssay (NCI) one finds growth data, which are given here for eight molecules.

Common to all, as to assay: NCI-60 one-dose screen, 48 h (100 = growth as untreated, 0 = no growth, -100 = all killed)
What all share (conditions): 10 µM unless noted

The subject of test [1] is SR leukemia.
The test system of test [2] is RPMI-8226 leukemia.
The test system of test [3] is OVCAR-8 ovarian.
For test [4], the system named is OVCAR-5 ovarian.
Test [5] concerns OVCAR-4 ovarian.
Test [6] concerns SK-OV-3 ovarian.
Test [7] deals with IGROV1 ovarian.
In test [8] the test system is HS 578T breast.
The test system of test [9] is NCI/ADR-RES ovarian.
Test [10] deals with T-47D breast.
Test [11] concerns BT-549 breast.
For test [12], the system named is MDA-MB-435 melanoma.
Test [13] relates to SW-620 colon.
Test [14] concerns MCF7 breast.
For test [15], the system named is HCT-116 colon.
In test [16] the test system is HCC-2998 colon.
The subject of test [17] is KM12 colon.

Compounds without any hit were thinned out: in the full panel of roughly 83,000, 20% have a hit.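 The endpoint reported here, percent growth, reads 100 for growth as untreated, 0 for no net growth and -100 for all cells dead.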 Values without a mark were called inactive. The source made the active and inactive calls. How the source made its calls: active means growth percent below 10; inactive means the rest.

For `COc1cc(C(=O)c2cc(C(C)=O)c3cccc(C)n23)cc(OC)c1OC`, the growth in test [1] is 17%; in test [2] it was 51.2%; in test [3], 50.8%; in test [4], 65.8%; in test [5], 74.1%; in test [6] it was 46.6%. For the same molecule, the growth in test [7] was 43.9%; in test [8], 44.2%; in test [9] it was 22.1%; in test [10] it was 20.3%; in test [11] it was 25.8%; in test [12], -30.1% (active). Further, the growth was 26% in test [13]; 20.3% in test [14]; 16.6% in test [15]; 61.1% in test [16]; 29.8% in test [17].
On to `C#Cc1nc(C(=O)NCCCCCCC(=O)NO)cs1`, for which the growth in test [1] was 0.171% (active); in test [2], -10.1% (active); in test [3] it was 15.8%; in test [4], 10.2%; in [5] it was 25.8%; in test [6], 29.2%. In addition, the growth in test [7] is -72.6% (active); in test [8], -3.14% (active); in test [9], 2.01% (active); in test [10], -38.5% (active); in test [11], 50.3%; in test [12] it was -34.9% (active). The growth in [13] is 0.565% (active); in test [14], 6.97% (active); in test [15], -18.2% (active); in test [16] it was 25.9%; in test [17] it was -7.86% (active).
Take `CCOC(=O)c1cccnc1Nc1ccc(NC(=O)Nc2ccc(Cl)c(C(F)(F)F)c2)cc1`: the growth was 54% in test [1]; 16% in test [2]; 39.3% in [3]; 85.7% in [4]; 42.8% in [5]; 70.1% in [6]. The growth is 29.9% in test [7]; 84.5% in test [8]; 35.3% in [9]; -1.09% (active) in test [10]; 60.9% in test [11]; 53.1% in [12]. In addition, the growth in [13] is 37.1%; in [14] it was 17.8%; in test [15], 16.4%; in test [16], 50.4%; in test [17], 17.5%.
Regarding `CC(C)(C)OC(=O)NCc1ccc(CNc2c([N+](=O)[O-])cnc3ccccc23)cc1`, the growth in [1] was 37.1%; in test [2] it was 43.6%; in test [3], 63.4%; in test [4], 93.6%; in [5], 54.8%; in [6], 68%. The growth is 76.5% in [7]; 76.9% in test [8]; 38.2% in [9]; 28.1% in test [10]; 54.8% in test [11]; 56.4% in test [12]. Also, the growth in test [13] was 89.6%; in test [14], 40.6%; in [15], 37.7%; in test [16], 84.7%; in [17] it was 74.9%.
As to `Fc1ccc(-c2cn3c(-c4c[nH]c5ccc(Br)cc45)csc3n2)cc1`, the growth in [1] is 88.7%; in test [2], 77.8%; in test [3], 74.8%; in test [4], 73.8%; in [5] it was 34.3%; in test [6], 84.4%. Moreover, the growth in [7] was 63.7%; in [8] it was 14%; in test [9], 48.7%; in [10], 66.3%; in [11], 95.4%; in test [12], 83.1%. Further, the growth was 81.4% in test [13]; 60.9% in test [14]; 73.8% in [15]; 100% in test [16]; 66.5% in test [17].
For the molecule `Nn1c(=O)n(-c2cccc(C(F)(F)F)c2)c(=O)c2cc(-c3ccc(F)cc3F)ccc21`, the growth in [1] was 6.24% (active); in [2], -19.1% (active); in test [3], 9.99% (active); in test [4], 47.2%; in [5], 28.8%; in test [6] it was -8.64% (active). Moreover, the growth in [7] is 20.9%; in [8], 0.556% (active); in [9] it was 2.58% (active); in test [10] it was -13.8% (active); in test [11], -6.33% (active); in test [12], 3.27% (active). The growth in test [13] was 17%; in test [14], 1.3% (active); in test [15] it was 3.16% (active); in [16] it was 12.5%; in [17] it was 8.93% (active).
On to `C#Cc1nc(/C=C/C(=O)NO)cs1`, for which the growth in test [1] was -42.9% (active); in [2], -6.82% (active); in test [3], 21%; in test [4], 42.3%; in [5], -24.9% (active); in [6] it was 95.6%. Moreover, the growth in [7] is -71.5% (active); in test [8] it was 56%; in test [9] it was -6.26% (active); in [10], 67.9%; in test [11] it was 101%; in [12], 61.1%. For the same molecule, the growth in test [13] is 45.8%; in test [14], 62.6%; in [15], 23.8%; in test [16], 111%; in test [17], 56.3%.
Take `CCCCCCNC(=O)Oc1ccc(/C(=C(/C)c2ccc(Cl)cc2)c2ccc(OCCN3CCCCCC3)cc2)cc1`: the growth in test [1] is 2.59% (active); in [2] it was 64.3%; in test [3], 78.2%; in test [4] it was 83%; in [5], 61%; in test [6], 96%. Besides, the growth in [7] is 68.4%; in [8], 63.8%; in test [9], 79.4%; in [10], 48.2%; in test [11] it was 101%; in test [12], 70%. For the same molecule, the growth in [13] is 22.4%; in [14], 15.7%; in test [15], 30.9%; in [16], 90.7%; in test [17], 58.9%.
